Experiment [1] deals with human Peroxisome Proliferator-activated Receptor alpha (PPARa), PPARA (gene 5465) (UniProt Q07869). Kind of experiment: ATG_PPARa_TRANS: Attagene TRANS-FACTORIAL HepG2 Assay for human Peroxisome Proliferator-activated Receptor alpha (PPARa) (AID 2283001; active = hit-call score of the fitted dose curve at least 0.9, where 1 is the maximum). An outline of the steps: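 Reporter transcripts quantified by RT-PCR plus capillary electrophoresis after 24 h treatment, fitted upward relative to DMSO. Cells: human HepG2 transiently carrying multiple GAL4-UAS reporter units driven by NR-Gal4 chimeras.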
Sequence of human Peroxisome Proliferator-activated Receptor alpha (PPARa), PPARA (gene 5465) (Q07869 whole entry, looked up, the tested form may be a part): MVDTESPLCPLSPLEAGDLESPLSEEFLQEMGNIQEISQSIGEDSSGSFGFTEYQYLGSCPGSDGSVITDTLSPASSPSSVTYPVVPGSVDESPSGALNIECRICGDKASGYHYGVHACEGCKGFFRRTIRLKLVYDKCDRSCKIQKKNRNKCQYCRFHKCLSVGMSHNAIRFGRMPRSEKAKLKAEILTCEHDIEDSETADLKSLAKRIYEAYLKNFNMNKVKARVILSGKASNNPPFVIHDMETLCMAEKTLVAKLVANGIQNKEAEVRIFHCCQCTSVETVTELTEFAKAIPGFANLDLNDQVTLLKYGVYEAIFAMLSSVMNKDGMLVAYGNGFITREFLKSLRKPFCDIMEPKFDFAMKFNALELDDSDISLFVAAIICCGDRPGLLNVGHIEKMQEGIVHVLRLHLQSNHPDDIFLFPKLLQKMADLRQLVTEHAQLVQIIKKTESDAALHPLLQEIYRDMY

Read-out in experiment [2]: Intercellular Adhesion Molecule 1 (ICAM1), ICAM1 (gene 3383)
Kind of experiment: BSK_3C_ICAM1: BioMAP Diversity Plus: 3C Assay for Intercellular Adhesion Molecule 1 (ICAM1) Biomarker Activity (AID 2283003). Conditions: primary human endothelial cells (HUVEC); actives raise or lower the signal. An outline of the steps:
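Chemicals are dosed onto primary human umbilical vein endothelium (3C system). After 24 h, ICAM-1 is measured by ELISA, and responses are fitted bidirectionally relative to DMSO.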

For experiment [3], the target named is human Retinoic Acid Receptor beta (RARb), RARB (gene 5915) (UniProt P10826). Kind of experiment: ATG_RARb_TRANS: Attagene TRANS-FACTORIAL HepG2 Assay for human Retinoic Acid Receptor beta (AID 2283004; active = hit-call score of the fitted dose curve at least 0.9, where 1 is the maximum). Put shortly: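 Transient transfection of HepG2 with multiple reporter units → chemical dosing, 24 h → total RNA isolation → RT with oligo(dT) → reporter-specific PCR, 6-FAM primer extension, HpaI digest → capillary electrophoresis. Positive direction vs DMSO control.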
Sequence of human Retinoic Acid Receptor beta (RARb), RARB (gene 5915) (P10826 whole entry, looked up): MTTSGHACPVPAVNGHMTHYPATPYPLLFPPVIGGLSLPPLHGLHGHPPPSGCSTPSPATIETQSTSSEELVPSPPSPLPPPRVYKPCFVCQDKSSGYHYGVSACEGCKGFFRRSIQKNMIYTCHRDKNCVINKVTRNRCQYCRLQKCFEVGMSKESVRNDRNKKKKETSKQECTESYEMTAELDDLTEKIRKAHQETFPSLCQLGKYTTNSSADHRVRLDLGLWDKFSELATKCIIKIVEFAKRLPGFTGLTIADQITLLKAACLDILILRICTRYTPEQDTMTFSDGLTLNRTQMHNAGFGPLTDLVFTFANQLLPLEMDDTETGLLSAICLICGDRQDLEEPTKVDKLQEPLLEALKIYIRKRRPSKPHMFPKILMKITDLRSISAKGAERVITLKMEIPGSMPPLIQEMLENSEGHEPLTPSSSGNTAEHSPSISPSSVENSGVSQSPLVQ

For experiment [4], the target named is Retinoic acid receptor alpha (Homo sapiens) (UniProt P10276). Kind of experiment: ATG_RARa_TRANS: Attagene TRANS-FACTORIAL HepG2 Assay for human Retinoic Acid Receptor alpha (RARa) (AID 2283005; active = hit-call score of the fitted dose curve at least 0.9, where 1 is the maximum). An outline of the steps:
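Reporter transcripts, measured by RT-PCR with fluorescent labeling and capillary electrophoresis after 24 h dosing, reflect activity of an exogenous human RARa–GAL4 fusion in transiently transfected HepG2. Fitted for increase relative to DMSO.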

Experiment [5] is described as follows: BSK_3C_Proliferation: Cell Proliferation Assessment in the BioMAP Diversity Plus: 3C Assay (AID 2283006).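 For AC50: potency may reflect either rise or fall in cell number versus DMSO.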 As to conditions: primary human endothelial cells (HUVEC). An outline of the steps:
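Cells (human umbilical vein endothelial, sub-confluent) receive test chemical; after 48 h they are fixed in 10% trichloroacetic acid, stained with 0.1% SRB and read at 560 nm. Activity is referenced to DMSO, fitting increases and decreases.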

The target of experiment [6] is Peroxisome proliferator-activated receptor gamma (Homo sapiens) (UniProt P37231). Kind of experiment: ATG_PPARg_TRANS: Attagene TRANS-FACTORIAL HepG2 Assay for human Peroxisome Proliferator-activated Receptor-gamma (PPARg) (AID 2283007; active = hit-call score of the fitted dose curve at least 0.9, where 1 is the maximum). Put shortly:
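Multiplexed reporter transcription units in HepG2, 24 h dosing, reporter transcripts quantified by fluorescent RT-PCR and capillary electrophoresis. Increase over DMSO scored.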

Experiment [7] concerns the target Nuclear receptor subfamily 1 group I member 2 (Homo sapiens) (UniProt O75469). Kind of experiment: ATG_PXR_TRANS: Attagene TRANS-FACTORIAL HepG2 Assay for human Pregnane X Receptor (PXR) (AID 2283008; active = hit-call score of the fitted dose curve at least 0.9, where 1 is the maximum). Put shortly:
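Transient HepG2 transfectants carrying multiplexed reporter transcription units; PXR activity read through a Gal4 chimera. 24 h exposure. RT-PCR/CE fluorescence; upward curve fit referenced to DMSO.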

Experiment [8] concerns the target human Retinoic Acid Receptor gamma (RARg), RARG (gene 5916) (UniProt P13631). Kind of experiment: ATG_RARg_TRANS: Attagene TRANS-FACTORIAL HepG2 Assay for human Retinoic Acid Receptor gamma (RARg) (AID 2283009; active = hit-call score of the fitted dose curve at least 0.9, where 1 is the maximum). Put shortly:
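TRANS format measured activity of exogenous NR-GAL4 fusion (RARg) in transfected HepG2 liver cells after 24 h dosing. Induced reporter RNA was detected by RT-PCR/capillary electrophoresis fluorescence, analysed in the positive direction against DMSO.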

Experiment [9] addresses Retinoic acid receptor RXR-alpha (Homo sapiens) (UniProt P19793). Kind of experiment: ATG_RXRa_TRANS: Attagene TRANS-FACTORIAL HepG2 Assay for human Retinoid X Receptor alpha (RXRa) (AID 2283012; active = hit-call score of the fitted dose curve at least 0.9, where 1 is the maximum). An outline of the steps:
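Measures exogenous chimeric NR-GAL4 activity in transfected HepG2 liver cells after 24 h of dosing. Induced reporter mRNA was detected by RT-PCR with capillary electrophoresis, and gain of signal was analysed against DMSO.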

In experiment [10] the target is human Retinoid X Receptor beta (RXRb), RXRB (gene 6257) (UniProt P28702). Kind of experiment: ATG_RXRb_TRANS: Attagene TRANS-FACTORIAL HepG2 Assay for human Retinoid X Receptor beta (RXRb) (AID 2283013; active = hit-call score of the fitted dose curve at least 0.9, where 1 is the maximum). An outline of the steps: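 Chimeric receptor-Gal4 activity was assessed in transiently transfected human HepG2 cells after 24 h exposure. Transcripts from GAL4-UAS reporters were quantified by fluorescent RT-PCR and capillary electrophoresis, with DMSO as negative control and baseline.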
Sequence of human Retinoid X Receptor beta (RXRb), RXRB (gene 6257) (P28702 whole entry, looked up, the tested form may be a part): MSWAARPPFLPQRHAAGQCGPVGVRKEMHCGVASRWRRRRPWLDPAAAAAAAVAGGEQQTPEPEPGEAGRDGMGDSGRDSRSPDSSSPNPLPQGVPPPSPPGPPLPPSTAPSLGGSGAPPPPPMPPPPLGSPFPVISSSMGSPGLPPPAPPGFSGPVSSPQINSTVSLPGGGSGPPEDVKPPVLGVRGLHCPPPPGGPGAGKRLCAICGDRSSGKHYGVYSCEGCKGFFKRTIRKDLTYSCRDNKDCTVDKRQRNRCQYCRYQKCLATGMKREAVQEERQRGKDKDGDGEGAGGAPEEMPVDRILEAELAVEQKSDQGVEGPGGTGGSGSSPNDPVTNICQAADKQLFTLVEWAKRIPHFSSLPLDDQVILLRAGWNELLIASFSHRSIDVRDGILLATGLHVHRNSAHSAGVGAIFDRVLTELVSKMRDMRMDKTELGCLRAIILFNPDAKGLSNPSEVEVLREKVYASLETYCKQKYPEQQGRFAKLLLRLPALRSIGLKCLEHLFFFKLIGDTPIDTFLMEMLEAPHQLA

Read-out in experiment [11]: E-selectin (Homo sapiens) (UniProt P16581)
Kind of experiment: BSK_3C_Eselectin: BioMAP Diversity Plus: 3C Assay for Eselectin Biomarker Activity (AID 2283015).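 For outcome: cell surface E-selectin protein quantified by ELISA 24 h after dosing.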 As to conditions: primary human endothelial cells (HUVEC); actives raise or lower the signal. Put shortly: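 ELISA read-out of E-selectin on endothelial monolayers after 24 h chemical treatment. Human umbilical vein primary cells served as the system, with DMSO defining baseline activity for bidirectional fitting.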

Read-out in experiment [12]: Interleukin-1 alpha (IL1a), IL1A (gene 3552)
Kind of experiment: BSK_BE3C_IL1a: BioMAP Diversity Plus: BE3C Assay for Interleukin-1 alpha (IL1a) Biomarker Activity (AID 2283016). Conditions: primary human bronchial epithelial cells; actives raise or lower the signal. An outline of the steps:
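Signal from IL-1a ELISA, taken 24 h after chemical dosing of human bronchial epithelial cells, is compared with DMSO as baseline using bidirectional curve fitting.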

Read-out in experiment [13]: Monocyte Chemoattractant Protein-1 (MCP1), CCL2 (gene 6347)
Kind of experiment: BSK_3C_MCP1: BioMAP Diversity Plus: 3C Assay for Monocyte Chemoattractant Protein-1 (MCP1) Biomarker Activity (AID 2283017). As to conditions: primary human endothelial cells (HUVEC); actives raise or lower the signal. Put shortly: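 ELISA read-out of MCP-1 from human umbilical vein endothelial cell cultures harvested 24 h post-dosing. Gain or loss of signal was fitted relative to DMSO.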

Read-out in experiment [14]: Monocyte Chemoattractant Protein-1 (MCP1), CCL2 (gene 6347)
Kind of experiment: BSK_4H_MCP1: BioMAP Diversity Plus: 4H Assay for Monocyte Chemoattractant Protein-1 (MCP1) Biomarker Activity (AID 2283018). As to conditions: primary human endothelial cells (HUVEC); actives raise or lower the signal. An outline of the steps:
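Endothelial cells from umbilical vein were treated with test chemical, then after 24 h MCP-1 levels were quantified by ELISA; endpoint values came from bidirectional fitting with DMSO as baseline of activity.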

Read-out in experiment [15]: Human Leukocyte Antigen - DR isotype (HLADR), HLA-DRA (gene 3122)
Kind of experiment: BSK_3C_HLADR: BioMAP Diversity Plus: 3C Assay for Human Leukocyte Antigen - DR isotype (HLADR) Biomarker Activity (AID 2283019). As to conditions: primary human endothelial cells (HUVEC); actives raise or lower the signal. Put shortly: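 ELISA readout of surface HLA-DR on human umbilical vein endothelium, taken 24 h after chemical treatment. Gain- and loss-of-signal were both fitted relative to DMSO.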

Read-out in experiment [16]: Interleukin-8 (IL8), CXCL8 (gene 3576)
Kind of experiment: BSK_3C_IL8: BioMAP Diversity Plus: 3C Assay for Interleukin-8 (IL8) Biomarker Activity (AID 2283020). Conditions: primary human endothelial cells (HUVEC); actives raise or lower the signal. Put shortly:
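Endothelial primary cells of human umbilical vein origin are dosed with chemical; after 24 h the IL-8 biomarker is measured by ELISA, and concentration–response is fitted in both directions versus DMSO.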

Read-out in experiment [17]: Monokine induced gamma interferon (MIG), CXCL9 (gene 4283)
Kind of experiment: BSK_3C_MIG: BioMAP Diversity Plus: 3C Assay for Monokine induced gamma interferon (MIG) Biomarker Activity (AID 2283021).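 For AC50: MIG protein level measured by immunoassay in the treated endothelial cultures.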 Conditions: primary human endothelial cells (HUVEC); actives raise or lower the signal. Put shortly: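 Endothelial primary cells (human umbilical vein) are dosed with test chemical in the 3C system. MIG levels are measured by ELISA at 24 h and fitted in both directions relative to DMSO.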

For experiment [18], the target named is human Thyroid Receptor alpha (THRa1), THRA (gene 7067) (UniProt P10827). Kind of experiment: ATG_THRa1_TRANS: Attagene TRANS-FACTORIAL HepG2 Assay for human Thyroid Receptor alpha (THRa1) (AID 2283014; active = hit-call score of the fitted dose curve at least 0.9, where 1 is the maximum). An outline of the steps: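 Reporter transcript induction, read by capillary electrophoresis of 6-FAM-labelled RT-PCR products, reflects activity of a transfected THRa1-Gal4 fusion in HepG2 liver cells. Cells were dosed for 24 h; activity was fitted in the positive direction against DMSO.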
Sequence of human Thyroid Receptor alpha (THRa1), THRA (gene 7067) (P10827 whole entry, looked up, the tested form may be a part): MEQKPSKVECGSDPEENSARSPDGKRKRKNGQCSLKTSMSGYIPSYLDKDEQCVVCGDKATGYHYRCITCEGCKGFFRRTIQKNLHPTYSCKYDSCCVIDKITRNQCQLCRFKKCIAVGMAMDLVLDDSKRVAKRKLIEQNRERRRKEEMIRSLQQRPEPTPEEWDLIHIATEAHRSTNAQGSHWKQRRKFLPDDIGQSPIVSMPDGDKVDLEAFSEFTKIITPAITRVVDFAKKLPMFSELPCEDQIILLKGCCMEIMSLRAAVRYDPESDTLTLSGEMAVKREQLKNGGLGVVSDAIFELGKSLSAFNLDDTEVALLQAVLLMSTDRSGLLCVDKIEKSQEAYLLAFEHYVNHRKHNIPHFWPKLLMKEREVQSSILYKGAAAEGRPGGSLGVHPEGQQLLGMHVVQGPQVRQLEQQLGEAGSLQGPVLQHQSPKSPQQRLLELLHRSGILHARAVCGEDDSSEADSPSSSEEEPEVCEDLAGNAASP

Records with an inconclusive call do not appear. Calls of active or inactive are those of the source. Rule for the calls, unless noted: active = hit-call score of the fitted dose curve at least 0.9, where 1 is the maximum; inactive = score below 0.9.

Sequence of human Retinoic Acid Receptor gamma (RARg), RARG (gene 5916) (P13631 whole entry, looked up, the tested form may be a part): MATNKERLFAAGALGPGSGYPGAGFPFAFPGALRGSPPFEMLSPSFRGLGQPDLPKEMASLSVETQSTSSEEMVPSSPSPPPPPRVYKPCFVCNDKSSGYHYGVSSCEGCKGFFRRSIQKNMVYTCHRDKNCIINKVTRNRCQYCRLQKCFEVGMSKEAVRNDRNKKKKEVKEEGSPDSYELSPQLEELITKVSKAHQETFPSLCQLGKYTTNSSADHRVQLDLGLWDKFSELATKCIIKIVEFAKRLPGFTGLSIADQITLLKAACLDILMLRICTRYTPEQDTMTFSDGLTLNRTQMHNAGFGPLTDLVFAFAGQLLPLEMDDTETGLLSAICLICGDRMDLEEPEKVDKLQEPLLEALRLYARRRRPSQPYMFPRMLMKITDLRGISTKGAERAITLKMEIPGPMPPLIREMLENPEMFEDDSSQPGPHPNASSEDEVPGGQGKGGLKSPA
Sequence of Retinoic acid receptor RXR-alpha (Homo sapiens) (P19793 whole entry, looked up, the tested form may be a part): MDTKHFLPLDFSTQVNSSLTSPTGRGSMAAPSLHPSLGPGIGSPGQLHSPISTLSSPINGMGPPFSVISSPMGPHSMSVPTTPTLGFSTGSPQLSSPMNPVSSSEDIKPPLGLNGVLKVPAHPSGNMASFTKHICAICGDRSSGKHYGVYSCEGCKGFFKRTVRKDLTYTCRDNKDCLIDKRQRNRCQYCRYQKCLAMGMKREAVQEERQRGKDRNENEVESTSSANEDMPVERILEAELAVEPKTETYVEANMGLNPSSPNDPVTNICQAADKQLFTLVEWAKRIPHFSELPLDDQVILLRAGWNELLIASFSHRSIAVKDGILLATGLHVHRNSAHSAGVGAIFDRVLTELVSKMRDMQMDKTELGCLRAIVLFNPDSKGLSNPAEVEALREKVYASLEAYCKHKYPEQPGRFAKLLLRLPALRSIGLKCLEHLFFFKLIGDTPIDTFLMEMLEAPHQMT
Sequence of Retinoic acid receptor alpha (Homo sapiens) (P10276 whole entry, looked up, the tested form may be a part): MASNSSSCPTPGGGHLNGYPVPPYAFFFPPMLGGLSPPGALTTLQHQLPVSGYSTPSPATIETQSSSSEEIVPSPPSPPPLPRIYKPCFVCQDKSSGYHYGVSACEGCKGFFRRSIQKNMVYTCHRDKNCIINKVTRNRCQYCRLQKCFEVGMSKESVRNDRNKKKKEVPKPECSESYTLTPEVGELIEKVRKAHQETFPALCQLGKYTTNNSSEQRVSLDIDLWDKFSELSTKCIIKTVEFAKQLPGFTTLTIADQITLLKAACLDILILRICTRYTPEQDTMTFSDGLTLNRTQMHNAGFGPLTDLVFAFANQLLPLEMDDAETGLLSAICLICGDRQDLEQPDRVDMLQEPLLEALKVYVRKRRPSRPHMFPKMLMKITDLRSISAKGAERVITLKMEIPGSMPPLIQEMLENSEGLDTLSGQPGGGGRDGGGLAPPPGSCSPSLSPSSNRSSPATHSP
Sequence of Peroxisome proliferator-activated receptor gamma (Homo sapiens) (P37231 whole entry, looked up): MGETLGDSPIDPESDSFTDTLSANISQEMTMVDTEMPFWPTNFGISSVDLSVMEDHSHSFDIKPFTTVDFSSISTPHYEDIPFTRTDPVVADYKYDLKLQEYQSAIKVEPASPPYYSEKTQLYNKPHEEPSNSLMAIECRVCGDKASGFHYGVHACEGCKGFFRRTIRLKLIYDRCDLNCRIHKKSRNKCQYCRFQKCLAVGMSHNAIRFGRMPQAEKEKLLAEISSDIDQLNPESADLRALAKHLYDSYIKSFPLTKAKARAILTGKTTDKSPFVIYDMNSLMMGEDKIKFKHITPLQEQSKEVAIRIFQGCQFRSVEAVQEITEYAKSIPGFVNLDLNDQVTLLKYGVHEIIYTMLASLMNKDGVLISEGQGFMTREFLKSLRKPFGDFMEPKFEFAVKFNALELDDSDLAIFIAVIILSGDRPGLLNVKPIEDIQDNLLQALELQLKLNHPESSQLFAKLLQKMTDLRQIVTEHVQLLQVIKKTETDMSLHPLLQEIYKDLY
Sequence of E-selectin (Homo sapiens) (P16581 whole entry, looked up): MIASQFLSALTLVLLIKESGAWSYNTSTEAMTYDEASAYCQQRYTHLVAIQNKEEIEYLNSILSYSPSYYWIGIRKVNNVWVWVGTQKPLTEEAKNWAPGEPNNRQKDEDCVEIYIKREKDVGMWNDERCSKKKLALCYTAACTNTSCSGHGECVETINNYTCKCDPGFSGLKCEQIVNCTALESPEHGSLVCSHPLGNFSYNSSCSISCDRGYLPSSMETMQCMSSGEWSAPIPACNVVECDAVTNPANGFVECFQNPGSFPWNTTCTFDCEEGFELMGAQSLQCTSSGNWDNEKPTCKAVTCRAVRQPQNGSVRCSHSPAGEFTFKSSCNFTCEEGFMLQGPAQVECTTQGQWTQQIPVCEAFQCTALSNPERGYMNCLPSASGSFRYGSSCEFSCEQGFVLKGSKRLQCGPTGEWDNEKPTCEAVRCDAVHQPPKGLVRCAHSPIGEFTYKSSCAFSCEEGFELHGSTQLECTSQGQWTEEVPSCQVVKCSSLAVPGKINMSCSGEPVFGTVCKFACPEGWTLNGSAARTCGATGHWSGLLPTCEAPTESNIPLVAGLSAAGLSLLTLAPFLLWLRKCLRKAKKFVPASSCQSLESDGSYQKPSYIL
Sequence of Nuclear receptor subfamily 1 group I member 2 (Homo sapiens) (O75469 whole entry, looked up, the tested form may be a part): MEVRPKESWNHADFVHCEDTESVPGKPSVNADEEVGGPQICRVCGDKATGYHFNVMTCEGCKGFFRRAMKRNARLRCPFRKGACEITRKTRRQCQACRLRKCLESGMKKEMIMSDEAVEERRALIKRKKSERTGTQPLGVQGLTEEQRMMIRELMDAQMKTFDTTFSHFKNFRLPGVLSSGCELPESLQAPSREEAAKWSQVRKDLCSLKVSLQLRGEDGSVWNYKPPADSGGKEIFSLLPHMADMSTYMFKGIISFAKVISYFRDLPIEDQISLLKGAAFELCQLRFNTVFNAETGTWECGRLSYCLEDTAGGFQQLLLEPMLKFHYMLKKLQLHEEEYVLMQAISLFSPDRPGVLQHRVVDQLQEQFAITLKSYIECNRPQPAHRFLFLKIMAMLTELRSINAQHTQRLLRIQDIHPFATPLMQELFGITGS

Take `CS(=O)(=O)NC(=O)c1cc(Oc2ccc(C(F)(F)F)cc2Cl)ccc1[N+](=O)[O-]`: the result in [1], in experiment [2], in experiment [3], in experiment [4], in experiment [5] and in experiment [8] was inactive. Also, the outcome in experiment [9], in [10], in experiment [11], in experiment [12], in experiment [13] and in [14] was inactive. The outcome in experiment [15], in experiment [16] and in experiment [17] was inactive. In addition, the AC50 in experiment [6] is 30.3 µM (active); in experiment [7] it was 7.65 µM (active).
For `Nc1ccc(Cl)cc1N`, the call in experiment [1], in experiment [2], in experiment [3], in experiment [4], in [6] and in experiment [7] was inactive. Moreover, the compound was classed as inactive in experiment [8], in [9], in experiment [18], in experiment [12], in experiment [13] and in experiment [14]. In addition, the result in [16] and in experiment [17] was inactive. Further, the values for the AC50 in [10], in experiment [11] and in experiment [15] were 27.8 µM (active), 3.48 µM (active) and 5.99 µM (active), respectively.
Consider `CC(C)(OOC(C)(C)c1ccccc1)c1ccccc1`, for which the compound was classed as inactive in [1], in [2], in experiment [6], in [8], in experiment [9] and in experiment [12]. The half-maximal activity concentration (AC50) was 31.1 µM (active) in [5]; 7.09 µM (active) in experiment [7]; 12.4 µM (active) in experiment [10]; 26.1 µM (active) in experiment [11]; 15.8 µM (active) in experiment [13]; 26.5 µM (active) in [14]. Besides, the results for the AC50 in [15], in [16] and in [17] were 24.6 µM (active), 29.8 µM (active) and 29.3 µM (active), respectively.
Regarding `Nc1ccc(Oc2ccc(N)cc2)cc1`, the call in experiment [1], in experiment [2], in [4], in experiment [5], in experiment [6] and in [8] was inactive. In addition, the compound was classed as inactive in [9], in experiment [11], in experiment [12], in experiment [13], in [14] and in experiment [15]. Also, the outcome in experiment [16] and in experiment [17] was inactive.
